# Cycloheximide cs: counter-screen hit for Shiga toxin inhibitors, cycloheximide | actives 12% (n = 300,000) | AID 2314 | max response, % | cell reporter, cycloheximide protein synthesis inhibition counterscreen; in the data active means max response mostly above about 13%, no sharp cut-off; inactive means mostly below about 14%; further: read at 38.3 µM for the half of the compounds with a filed dose; 0% is about no effect
# RE007 growth inh: less growth of the S. pombe RE007 Vpr strain; Potency, µM (series often up to 92.2 µM), inactives show at the highest dose activity change, negative = less growth, actives largely listed as inhibitors; S. pombe RE007 Vpr strain, BacTiter-Glo ATP luminescence, 24 h; actives 0.21% (n = 360,000); active means well fitted falling curve with a large enough effect; inconclusive means small, poorly fitted or top-dose-only effect; inactive means no such curve, though single readings can be large or run the other way; further: potency means the concentration at half of the fitted maximal effect; on the % scale 0 is the no-effect control and ±100 the full control effect; nearly all actives have a fitted effect of over 50% in size
#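 Fission yeast RE007 carrying one integrated HIV-1 vpr copy, seeded at OD 0.01 in PMG+AL medium with 23 nL pinned compound. Grown 24 h at 30 degrees; viability read by BacTiter-Glo luminescence after 5 min.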
# LmPK inh: blocks Leishmania mexicana pyruvate kinase activity; Q27686; Potency, µM (top dose mostly 57.5 µM), for inactives: at the top dose activity change, negative = inhibition, usual class: inhibitors; AID 1721; actives 0.37% (n = 290,000); purified LmPK, Kinase-Glo ATP luminescence, 1 h; further: potency means the concentration at half of the fitted maximal effect; on the % scale 0 is the no-effect control and ±100 the full control effect
#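 In 50 mM imidazole pH 7.2 with 7 mM MgCl2, LmPK (0.1 nM) turned over PEP (0.5 mM) and ADP (0.1 mM) for 1 h at room temperature. Luciferase read-out of ATP.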
# TbPYK inhibitor: T. brucei pyruvate kinase inhibition; Q57TT1; TbPYK enzyme, Kinase-Glo Plus ATP luminescence, 45 min; Potency, µM (series often up to 76.8 µM), inactives show top-dose activity, negative = inhibition, actives largely listed as inhibitors; actives 0.12% (n = 410,000); AID 624173; further: potency means the concentration at half of the fitted maximal effect; on the % scale 0 is the no-effect control and ±100 the full control effect; nearly all actives have a fitted effect of over 50% in size
#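 Enzyme and substrate buffer are dispensed first and compound is pin-transferred. ADP at 130 uM final then starts the reaction, which runs 45 min at room temperature. Detection reagent is added for 10 min before luminescence is imaged.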
# Shiga toxin inh: Shiga toxin inhibition; Vero cells, Shiga toxin protein synthesis inhibition reporter; inhibition, % at 38.7 µM; actives 9.2% (n = 290,000); AID 2315; in the data active means inhibition mostly above about 28%, no sharp cut-off; inactive means mostly below about 43%; further: 0% is about no effect
# FBPA Giardia inh: Giardia lamblia aldolase inhibition; A8B2U2; actives 0.71% (n = 290,000); Potency, µM (top dose mostly 59.6 µM), without a hit: at the highest dose activity, negative = inhibition, most hits filed as inhibitors; purified Giardia FBPA; further: potency means the concentration at half of the fitted maximal effect; on the % scale 0 is the no-effect control and ±100 the full control effect; nearly all actives have a fitted effect of over 55% in size
# Target sequence (A8B2U2 whole entry, looked up): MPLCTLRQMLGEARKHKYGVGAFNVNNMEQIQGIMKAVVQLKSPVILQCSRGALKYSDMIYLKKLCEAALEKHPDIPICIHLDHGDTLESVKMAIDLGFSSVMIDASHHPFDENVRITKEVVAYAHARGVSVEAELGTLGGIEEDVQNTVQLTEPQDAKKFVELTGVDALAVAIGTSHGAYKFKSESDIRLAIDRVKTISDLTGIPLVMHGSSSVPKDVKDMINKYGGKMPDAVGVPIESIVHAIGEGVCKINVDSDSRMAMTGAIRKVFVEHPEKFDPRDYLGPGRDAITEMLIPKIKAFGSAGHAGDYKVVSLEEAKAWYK
#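 40 nM FBPA preincubated 10 min at RT with compound (up to 57.5 uM final), then substrate plus GAPDH/TPI/NAD/arsenate coupling and diaphorase/resazurin added. Fluorescence read after 20 min at RT, 525/598 nm.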
# * marks the source's active call; other numbers are inactive results; u = inconclusive; x = not tested or not shown; [ ] = another dose, or the depositor's remark. This is one part of a sample in which hits are shown more often than they occur. Unless noted, the call rests on the fitted dose curve; in most records, active means well fitted curve in the direction sought with a large enough effect; inconclusive means small, poorly fitted or top-dose-only effect, or another doubt; inactive means no such curve, though single readings can be large; an effect the other way counts as inactive or inconclusive.
SMILES,Cycloheximide cs,RE007 growth inh,LmPK inh,TbPYK inhibitor,Shiga toxin inh,FBPA Giardia inh
CCCCCn1c(CCNC(=O)c2cccc(C)c2)nc2ccccc21,x,x,x,-2%,x,x
N/C(CN1CCCC1=O)=N\OC(=O)c1ccc(Cl)c(Cl)c1,23*,0%,-11%,4%,-6,3%
CCCCC/C=C\C/C=C\CCCCCCCC(=O)NCCc1ccc(O)c(O)c1,x,x,x,x,x,0%
CC(/C=C/c1ccccc1)=N/NC(=O)Cn1nnc(N)n1,-3,3%,0%,6%,30,-3%
CCN1CCN(C(=O)Cn2ncc3c4ccccc4n(Cc4ccccc4F)c3c2=O)CC1,x,x,x,8%,x,x
COc1ccccc1-c1ccc(NC2CCCCC2)nn1,31*,-7%,-1%,-1%,72*,-10%
O=C(NC12CC3CC(CC(C3)C1)C2)c1ccc([N+](=O)[O-])o1,11*,-20%,3%,1%,15,2%
O=c1c2ccc([N+](=O)[O-])cc2ncn1CCOc1ccccc1,20*,-9%,0%,-16%,54*,-7%
Cc1ccc(NC(=O)Cn2c(=O)c(C(F)(F)F)nc3ccccc32)c(C)c1,x,x,x,-1%,x,x
O=C(NC1CCS(=O)(=O)C1)c1ccc(-c2ccc(Br)cc2)o1 (configuration not stated),19*,-9%,4%,-7%,35,2%
CCN(CC)S(=O)(=O)c1ccc(NC(=O)c2c(C)oc3ncnc(N4CCOCC4)c23)cc1,x,x,x,0%,x,x
O=C(CCN1C(=O)c2ccccc2Sc2ncccc21)Nc1ccc(F)cc1F,x,x,x,4%,x,x
Cc1ccc(OCCOCCn2cnc3ccccc3c2=O)c([N+](=O)[O-])c1,1,-7%,0%,2%,-4,-3%
Cc1ccc(C)c(NC(=S)NNC(=O)c2ccc(Br)o2)c1,16*,10%,0%,-3%,70*,6%
O=C(N/N=C/c1ccncc1)c1cnccn1,9,5%,0%,-1%,46,-7%
CCCC[C@H]1C2=C3[C@@H](CC(C(=O)OC)=C[C@@H](C(=O)OC)[C@H]3C(C)(C)C2=O)n2c(=O)n(C)c(=O)n21,-2,x,x,x,5,-1%
O=C(CNC(=O)c1ccccc1)N/N=C/C=C/c1ccccc1,-2,0%,0%,-9%,-6,3%
O=C(NC12CC3CC(CC(C3)C1)C2)c1ccc(Br)o1,7,-30%,7%,6%,-2,6%
CC(=O)OCOC(=O)CNc1ccccc1OCCOc1ccccc1NCC(=O)OCOC(C)=O,-10,x,x,x,-7,-8%
O=C(N/N=C/C=C\c1ccco1)c1ccccn1,24*,2%,-4%,-16%,40,u
O=C(N/N=C/C(Br)=C/c1ccccc1)c1cnccn1,50*,-7%,-8%,2%,99*,-2%
COc1ccccc1OCC(=O)NC1CCCCCCC1,x,1%,x,9%,x,x
CCCCNc1nc(C)nc2c1nc(-c1ccccc1)n2CC1CCN(C)CC1,x,x,x,x,x,2%
N/C(CN1CCCC1=O)=N\OC(=O)c1ccc(Cl)cc1,15*,6%,-1%,5%,-4,3%
O=c1c(-c2ccc(Cl)cc2)nc2cnc(N3CCOCC3)nc2n1CCc1ccccc1,x,x,x,x,x,7%
SMILES,Cycloheximide cs,RE007 growth inh,LmPK inh,TbPYK inhibitor,Shiga toxin inh,FBPA Giardia inh
O=C1CN(C(=O)COc2ccc(Cl)cc2)C(c2ccccc2)c2cc(Br)ccc2N1 (configuration not stated),x,x,x,0%,x,x
Cc1ccc(NC(=S)NC(=O)c2ccc(Br)o2)c(C)c1,29*,-6%,1%,-4%,61*,-3%
COc1ccc(Cn2c(=O)n(Cc3ccco3)c(=O)c3oc4ccccc4c32)cc1,x,x,x,-2%,x,x
COc1ccc(C(=O)O/N=C(\N)Cc2ccc(Cl)c(Cl)c2)cc1OC,7,u,6%,-8%,-1,1%
CC1CC2C3CCC4=CC(=O)C=CC4(C)[C@@]3(F)C(O)CC2(C)[C@@]1(O)C(=O)CCl (some centres not stated),x,x,x,-20%,x,x
O=C(O)CCCCCN1C(=O)C(O)=C(C(=O)/C=C/c2ccccc2)C1c1ccccc1[N+](=O)[O-] (configuration not stated),14*,-13%,2%,-5%,41,-29%
Cc1cc2n(n1)C(c1c[nH]c3ccccc13)Nc1ccccc1-2 (configuration not stated),29*,-3%,3%,-5%,41*,9%
Nc1nccc(/C=C/c2c(F)cccc2Cl)n1,28*,6%,-13%,-11%,68*,-2%
O=C(NC1CCS(=O)(=O)C1)c1ccc(Br)o1 (configuration not stated),-7,2%,0%,2%,-4,6%
COc1ccc(-c2nc3c(c4c2C[C@H](c2ccccc2)OC4)CN(C(=O)Nc2cccc(C#N)c2)CC3)c(C)c1,x,x,-7%[11.5 µM],x,x,2%[12.9 µM]
O=C(N/N=C/C=C/c1ccco1)c1cccnc1,-3,-17%,3%,-3%,-8,u
O=c1c2ccccc2ncn1CCOc1ccccc1[N+](=O)[O-],26*,4%,-4%,0%,37,1%
Cc1cccc(NC(=S)NC(=O)c2ccc(Br)o2)c1C,1,-18%,0%,-4%,32,-7%
O=C(N/N=C/C=C/c1ccccc1)c1ccccn1,55*,-7%,-1%,-7%,68*,-24%
O=C(CSc1ccccn1)N/N=C/C=C/c1ccccc1,32*,6%,9%,2%,90*,0%
Nc1nnn(CC(=O)N/N=C/C=C/c2ccccc2)n1,21*,10%,2%,1%,58*,-5%
Cc1cc(C(=O)N/N=C/C(Cl)=C/c2ccccc2)c(C)o1,27*,-29%,-2%,-24%,43*,-7%
O=C(N/N=C/C=C\c1ccccc1)c1cnccn1,10,-4%,3%,5%,38,-5%
O=C(CCC(=O)Nc1ccccc1)N/N=C/C=C/c1ccccc1,10.0*,-1%,-1%,-25%,9,0%
O=C(N/N=C/C=C\c1ccccc1[N+](=O)[O-])c1ccccn1,61*,-15%,-4%,1%,75*,0%
Oc1cccc2ccc(/C=C/c3ccccc3Cl)nc12,40*,x,-11%,-2%,72*,9%
O=C(NC(=S)Nc1ccccc1F)c1ccc(Br)o1,33*,-17%,2%,-1%,124*,-10%
Cc1cccc(C)c1NC(=S)NC(=O)c1ccc(Br)o1,-3,-21%,1%,-20%,2,-12%
O=C(NC12CC3CC(CC(C3)C1)C2)c1ccc(-c2ccc(Br)cc2)o1,68*,-4%,-4%,4%,108*,-5%
COc1ccccc1-c1ccc(Nc2cccc(C(F)(F)F)c2)nn1,15*,2%,5%,6%,14,-2%
N=C1CCCN1CC(=O)c1ccc(Cl)cc1,-3,-11%,3%,5%,19,-6%

# Screens (PubChem)
